{"source": "PubChem BioAssay", "note": "Values without a mark were called inactive. How the calls were made is not given here."}
{"system": "Aerobactin synthetase IucA (Klebsiella pneumoniae hvKP1)", "assay": "IucA enzyme inhibition, primary screen, biochemical, Spectrum library (AID 1346200);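 further: 100% = wells without compound and 0% = wells lacking enzyme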", "conditions": "malachite green pyrophosphate, A620, at 8 µM, hits give low values", "units": {"activity remaining": "%"}}
{"smiles": "CCCCCN=C(N)N/N=C/c1c[nH]c2ccc(OC)cc12", "activity remaining": 108}
{"smiles": "CC(=O)Oc1ccc2c(c1C(C)C)CCC1C(C)(C)CCC[C@]21C", "note": "(stereo partly drawn)", "activity remaining": 97.3}
{"smiles": "CC(=O)O[C@H]1CC[C@@]2(C)C(C[C@H](OC(C)=O)[C@@]3(C)C4=CC(=O)OC(c5ccoc5)[C@]4(C)CCC23)C1(C)C", "note": "(stereo partly drawn)", "activity remaining": 119}
{"smiles": "CN1CCc2cccc3c2C1Cc1ccc(O)c(O)c1-3", "note": "(stereo not drawn)", "activity remaining": 87.4}
{"smiles": "Cc1cc(CC(=O)O)n(C)c1C(=O)c1ccc(Cl)cc1", "activity remaining": 77.2}
{"smiles": "CC1(C)C(=O)C=C[C@@]2(C)C1CC(=O)[C@@]1(C)C3=CC(=O)O[C@@H](c4ccoc4)[C@]3(C)CCC12", "note": "(stereo partly drawn)", "activity remaining": 107}
{"smiles": "COc1ccc2c(=O)ccoc2c1", "activity remaining": 120}
{"smiles": "O=c1cc(-c2ccc(O)cc2)oc2cc(O[C@@H]3O[C@H](CO)[C@@H](O)[C@H](O)[C@H]3O)cc(O)c12", "activity remaining": 101}
{"smiles": "CC1=C2[C@@H](CC1)[C@@H](C)CC[C@@H]2/C=C(\\C)C(=O)O", "activity remaining": 113}
{"smiles": "CC(C)(S)C(N)C(=O)O", "note": "(stereo not drawn)", "activity remaining": 128}
{"smiles": "O[N+]1=CC=CCC1=S.On1ccccc1=S.[Zn]", "activity remaining": 92.5}
{"smiles": "C=C1CC[C@@]2(OC1)O[C@H]1CC3C4CC=C5C[C@@H](O)C[C@@H](O)[C@]5(C)C4CC[C@]3(C)[C@H]1[C@@H]2C", "note": "(stereo partly drawn)", "activity remaining": 113}
{"smiles": "COC(=O)C[C@H]1C2(C)CC34OC5(C)O[C@@]6([C@H](OC)C(OC(=O)C(C)C)[C@]7(C)C(/C(=C(/OC)C(C)C)C(=O)O[C@H]7c7ccoc7)[C@@]6(O5)[C@H](OC)[C@@]3(OC)C2OC(C)=O)[C@]14C", "note": "(stereo partly drawn)", "activity remaining": 119}
